# This excerpt belongs to a sample that is enriched for the strongest signals.
# B1: PX14343H-pdi-506-26-506 (Parabacteroides distasonis) (protein)
# chain: QPTGTMTTDSKLTSKESALALTNSAYLKNTVFNKMTPGWGCNTILLLEYMTGKATSENSQSNYKDFQDLLVSDRSLYIEDWWQDCYAGIANCNLALQKLGEFENLDASLVNGYMAEVKFMRALYYFYLVRIFGDVPKITTVQSELGELQVSRAPVKEIYDEIIIPDLLEAEQSDLAFSDHTGRVSMGAVKALLADVYLTYAGYPLQGGKSYYAESAKRSLEVIKSNEYTLFTDYESLRLPSQNNKGEFIYQVQFSLNKRHNESVRIFLPSRSGISAYDLEYGSLIPTKEFVESFEKGDKRTEEKQYFFTNYKGHPSKFSPGAAELEFMDLNGYYIYKFFDQVAVDNTAKSDLNWSVYRYTDVLLMYAEAQVNADGTPNQQSIDIVNQIRGRAGLAPFKQTNASAFLEEVWDQRYFDLCYENKMWFDMLRTRKIRDDKSGEYVDFIGYKTNWGKVYTETQLLFPIPLSERQANPNLTQNQGY
# How the values were obtained:
# Experiment in all cases: glycan array binding signal (z-score within array); higher = stronger binding
# Details in all cases: glycan notation: IUPAC condensed, linker removed
# [1] = molecular target: Gal(b1-4)GlcNAc(b1-3)Gal(b1-4)GlcNAc(b1-2)Man(a1-3)[Gal(b1-4)GlcNAc(b1-3)Gal(b1-4)GlcNAc(b1-2)Man(a1-6)]Man(b1-4)GlcNAc(b1-4)[Fuc(a1-6)]GlcNAc
# Outline: (§1)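 The Consortium for Functional Glycomics database supplied 3228 glycan arrays, of which those lacking an available protein sequence were dropped. The binding signal, a within-array Z-score, was averaged across arrays of the same protein sequence and across linkers. Negative scores can be read as non-binding.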
# [2] = molecular target: Gal(b1-4)GlcNAc(b1-3)Gal(b1-4)GlcNAc(b1-3)Gal(b1-4)GlcNAc
# Outline: as §1
# [3] = molecular target: Gal(b1-4)GlcNAc(b1-3)Gal(b1-4)GlcNAc(b1-3)Gal(b1-4)GlcNAc(b1-2)Man(a1-3)[Gal(b1-4)GlcNAc(b1-3)Gal(b1-4)GlcNAc(b1-3)Gal(b1-4)GlcNAc(b1-2)Man(a1-6)]Man(b1-4)GlcNAc(b1-4)GlcNAc
# Outline: as §1
# [4] = molecular target: Gal(b1-4)GlcNAc(b1-3)Gal(b1-4)GlcNAc(b1-3)Gal(b1-4)GlcNAc(b1-2)Man(a1-3)[Gal(b1-4)GlcNAc(b1-3)Gal(b1-4)GlcNAc(b1-3)Gal(b1-4)GlcNAc(b1-2)Man(a1-6)]Man(b1-4)GlcNAc(b1-4)[Fuc(a1-6)]GlcNAc
# Outline: as §1
# [5] = molecular target: Gal(b1-4)GlcNAc(b1-3)Gal(b1-4)GlcNAc(b1-3)Gal(b1-4)GlcNAc(b1-3)Gal(b1-4)GlcNAc(b1-2)Man(a1-3)[Gal(b1-4)GlcNAc(b1-3)Gal(b1-4)GlcNAc(b1-3)Gal(b1-4)GlcNAc(b1-3)Gal(b1-4)GlcNAc(b1-2)Man(a1-6)]Man(b1-4)GlcNAc(b1-4)[Fuc(a1-6)]GlcNAc
# Outline: as §1
# [6] = molecular target: Gal(b1-4)GlcNAc(b1-3)Gal(b1-4)GlcNAc(b1-3)Gal(b1-4)GlcNAc(b1-3)Gal(b1-4)GlcNAc(b1-3)Gal(b1-4)GlcNAc(b1-2)Man(a1-3)[Gal(b1-4)GlcNAc(b1-3)Gal(b1-4)GlcNAc(b1-3)Gal(b1-4)GlcNAc(b1-3)Gal(b1-4)GlcNAc(b1-3)Gal(b1-4)GlcNAc(b1-2)Man(a1-6)]Man(b1-4)GlcNAc(b1-4)GlcNAc
# Outline: as §1
# [7] = molecular target: Gal(b1-4)GlcNAc(b1-3)Gal(b1-4)GlcNAc(b1-3)Gal(b1-4)GlcNAc(b1-3)Gal(b1-4)GlcNAc(b1-3)Gal(b1-4)GlcNAc(b1-3)Gal(b1-4)GlcNAc(b1-2)Man(a1-3)[Gal(b1-4)GlcNAc(b1-3)Gal(b1-4)GlcNAc(b1-3)Gal(b1-4)GlcNAc(b1-3)Gal(b1-4)GlcNAc(b1-3)Gal(b1-4)GlcNAc(b1-3)Gal(b1-4)GlcNAc(b1-2)Man(a1-6)]Man(b1-4)GlcNAc(b1-4)GlcNAc
# Outline: as §1
# [8] = molecular target: Gal(b1-4)GlcNAc(b1-3)Gal(b1-4)GlcNAc(b1-3)[Gal(b1-4)GlcNAc(b1-3)Gal(b1-4)GlcNAc(b1-6)]GalNAc
# Outline: as §1
# [9] = molecular target: Gal(b1-4)GlcNAc(b1-6)GalNAc
# Outline: as §1
# Gal3S4S(b1-4)GlcNAc = molecular target: Gal3S4S(b1-4)GlcNAc
# Outline: as §1
# Gal4S6S(b1-4)GlcNAc = molecular target: Gal4S6S(b1-4)GlcNAc
# Outline: as §1
# GalNAc6S(b1-4)GlcNAc = molecular target: GalNAc6S(b1-4)GlcNAc
# Outline: as §1
# [10] = molecular target: GlcNAc6S(b1-3)Gal(b1-4)GlcNAc
# Outline: as §1
# [11] = molecular target: Man(a1-2)Man(a1-3)[Man(a1-2)Man(a1-6)]Man
# Outline: as §1
# [12] = molecular target: Man(a1-2)Man(a1-3)[Man(a1-2)Man(a1-6)]Man(a1-6)[Man(a1-2)Man(a1-2)Man(a1-3)]Man(b1-4)GlcNAc(b1-4)GlcNAc
# Outline: as §1
# Man(b1-4)GlcNAc = molecular target: Man(b1-4)GlcNAc
# Outline: as §1
# Neu5Ac(a2-3)Gal = molecular target: Neu5Ac(a2-3)Gal
# Outline: as §1
# [13] = molecular target: Neu5Ac(a2-3)Gal(b1-3)GlcNAc(b1-4)Gal(b1-4)Glc
# Outline: as §1
# [14] = molecular target: Neu5Ac(a2-3)Gal(b1-3)[GlcNAc(b1-6)]GalNAc
# Outline: as §1
# Neu5Ac(a2-3)Gal(b1-4)Glc = molecular target: Neu5Ac(a2-3)Gal(b1-4)Glc
# Outline: as §1
# [15] = molecular target: Neu5Ac(a2-3)Gal(b1-4)GlcNAc(b1-2)Man(a1-3)[Neu5Ac(a2-6)Gal(b1-4)GlcNAc(b1-2)Man(a1-6)]Man(b1-4)GlcNAc(b1-4)GlcNAc
# Outline: as §1
# [16] = molecular target: Neu5Ac(a2-3)Gal(b1-4)GlcNAc(b1-6)[Gal(b1-3)]GalNAc
# Outline: as §1
# [17] = molecular target: Neu5Ac(a2-3)[Neu5Ac(a2-6)]GalNAc
# Outline: as §1
# [18] = molecular target: Neu5Ac(a2-6)Gal(b1-4)GlcNAc(b1-2)Man(a1-3)[Gal(b1-4)GlcNAc(b1-2)Man(a1-6)]Man(b1-4)GlcNAc(b1-4)GlcNAc
# Outline: as §1
# [19] = molecular target: Neu5Gc(a2-3)Gal(b1-4)GlcNAc(b1-3)Gal(b1-4)GlcNAc(b1-2)Man(a1-3)[Neu5Gc(a2-3)Gal(b1-4)GlcNAc(b1-3)Gal(b1-4)GlcNAc(b1-2)Man(a1-6)]Man(b1-4)GlcNAc(b1-4)GlcNAc
# Outline: as §1
binder,measurement,setting,value
B1,glycan array binding signal (z-score),[1],6.92
same,glycan array binding signal (z-score),[2],-0.114
same,glycan array binding signal (z-score),[3],3.24
same,glycan array binding signal (z-score),[4],6.72
same,glycan array binding signal (z-score),[5],0.292
same,glycan array binding signal (z-score),[6],0.552
same,glycan array binding signal (z-score),[7],4.45
same,glycan array binding signal (z-score),[8],0.311
same,glycan array binding signal (z-score),[9],-0.235
same,glycan array binding signal (z-score),Gal3S4S(b1-4)GlcNAc,-0.293
same,glycan array binding signal (z-score),Gal4S6S(b1-4)GlcNAc,-0.505
same,glycan array binding signal (z-score),GalNAc6S(b1-4)GlcNAc,0.278
same,glycan array binding signal (z-score),[10],-0.337
same,glycan array binding signal (z-score),[11],-0.49
same,glycan array binding signal (z-score),[12],-0.329
same,glycan array binding signal (z-score),Man(b1-4)GlcNAc,-0.406
same,glycan array binding signal (z-score),Neu5Ac(a2-3)Gal,-0.52
same,glycan array binding signal (z-score),[13],-0.388
same,glycan array binding signal (z-score),[14],-0.522
same,glycan array binding signal (z-score),Neu5Ac(a2-3)Gal(b1-4)Glc,-0.335
same,glycan array binding signal (z-score),[15],4.89
same,glycan array binding signal (z-score),[16],-0.127
same,glycan array binding signal (z-score),[17],-0.483
same,glycan array binding signal (z-score),[18],2.9
same,glycan array binding signal (z-score),[19],-0.486

# Source: the supplement of paper PMC8728848
